In PubChem BioAssay (NCATS) one finds activity change, negative = inhibition and max response data, which are given here for 13 compounds.

This test can be described thus: qHTS Assay for Lipid Storage Modulators (AID 1519). For activity change, negative = inhibition: % is set by controls: 0 for no effect and ±100 for the full control effect. The conditions noted are these: Drosophila S3 cells, BODIPY lipid droplet/cell ratio, laser cytometry, cells loaded with oleic acid. From the text:
NIH Molecular Libraries Probe Production Centers Network [MLPCN]
NIH Chemical Genomics Center [NCGC]
Assay Submitter (PI): Beller, Mathias; Max-Planck-Institut fur Biophysikalische Chemie
NCGC Assay Overview: Storing lipids as a reservoir for energy or the anabolism of elementary metabolites is a common feature of probably all cells and is conserved from bacteria to humans. The universal cellular lipid storage organelle is the so-called lipid storage droplet (LD). Although ubiquitous, LDs share a simple structure composed of a hydrophobic core that harbors the storage lipids, which is shielded by a droplet-specific phospholipid monolayer to which proteins are attached. The current model of LD biogenesis involves an incorporation of the lipid core into the membrane leaflets of the endoplasmic reticulum (ER) followed by a subsequent budding-like maturation of a LD, which ultimately pinches off. Once released, LD volume can increase by localized lipogenesis or fusion of existing droplets. Storage lipids are re-mobilized enzymatically by lipase activity. Lipase regulation in the adipocyte is heavily studied and involves multiple components including catecholamine signaling, the LD-associated proteins Perilipin and comparative gene identification-58 (CGI-58) and at least two lipases named hormone sensitive lipase (HSL) and adipocyte triglyceride lipase (ATGL). LD regulation outside of the adipocyte is poorly understood and only few components are known. However, there is an urgent need to learn more about ectopic fat depots as mislocalized storage of lipids, for example in the liver or muscle, is an eminent health problem associated with insulin resistance or the metabolic syndrome. We developed a laser-scanning cytometer assay to enable 1,536-well screening and combined the results of the small molecules screen with an RNAi database based on lipid storage.
NCGC Assay Protocol Summary:
We dispensed 4 uL of cells at 1.25 x 10^6 cells/mL into LoBase Aurora COC 1,536-well plates (black walled, clear bottom) with a bottle-valve solenoid-based dispenser (Aurora) to obtain 5,000 cells/well. Triacsin C (Sigma-Aldrich T-4540), an inhibitor of long-chain fatty acyl CoA synthetase that blocks synthesis of triglycerides, was used as a positive control for lipid under-storage. A total of 23 nL of compound solution of different concentrations were transferred to the assay plates using a Kalypsys pin tool equipped with a 1,536-pin array containing 10-nL slotted pins (FP1S10, 0.457-mm diameter, 50.8 mm long; V&P Scientific). One microliter of oleic acid (400 uM) was added, and the plate was lidded with stainless steel rubber gasket lined lids containing pinholes. […] Fluorescence was detected by excitation of the fluorophores with a 488-nm laser on an Acumen Explorer (TTP Lab Tech). The total intensity in channel 1 (500-530 nm) reflected lipid droplet accumulation. […] The ratio of the total intensity in PMT channel 1 over total intensity of channel 3 was also calculated. Percent activity was computed relative to an internal control (100% inhibited lipid droplet deposition due to the presence of 20 uM Triacsin C), which was added to 32 wells/plate.
A general note: In qHTS, concentration-response curves come from the screen itself.

The mark [1] stands for this setting: measured here: cell count channel max response.
The mark [2] stands for this setting: measured here: lipid channel max response.

Structures are written as SMILES. Several values for one entry are separate records, joined by “and”; a condition that tells them apart may be missing. Equal values may be shown once. Results filed as inconclusive are left out. Activity calls are given as the source filed them. Calls come from the whole dose curve.

Consider `N=C(N)c1ccc(OCCCCCOc2ccc(C(=N)N)cc2)cc1`, for which the activity change, negative = inhibition is -3.38% (inactive) (at 25.7 µM (top of the series)) and 3.95% (inactive) (at 57.5 µM (top of the series)). In addition, the max response is, setting by setting: under setting [1], 3.1% and 6.27%; under setting [2], -0.0009% and 12.3%.

For `N[C@@H](Cc1ccc(O)c(O)c1)C(=O)O`, where the note is “at 25.7 µM (top of the series)”, the activity change, negative = inhibition is -1.67% (inactive). Besides, the max response is -2.41% under setting [1] and -4.9% under setting [2].

For the compound `COc1ncnc(NS(=O)(=O)c2ccc(N)cc2)c1OC`, under “at 25.7 µM (top of the series)”, the activity change, negative = inhibition is -2.34% (inactive). Besides, the max response is, setting by setting: under setting [1], -20.8%; under setting [2], -23.2%.

Turning to `COc1ccc2cc3[n+](cc2c1OC)CCc1cc2c(cc1-3)OCO2`, the activity change, negative = inhibition (at 25.7 µM (top of the series)) was -1.57% (inactive). Further, the max response runs as follows: under setting [1], -13.6%; under setting [2], -12.8%.

On to `CCCCOc1ccc(CC(=O)NO)cc1`, for which the activity change, negative = inhibition (at 25.7 µM (top of the series)) is 0.283% (inactive). The max response is -2.68% under setting [1] and -0.905% under setting [2].

For `C1CCC(C(CC2CCCCN2)C2CCCCC2)CC1` (stereo not given), for the setting “at 57.5 µM (top of the series)”, the activity change, negative = inhibition is -9.69% (inactive). The max response is, setting by setting: under setting [1], -15.8%; under setting [2], -21.2%.

As to `COc1ccc(C(=O)CC(=O)c2ccc(C(C)(C)C)cc2)cc1`, the activity change, negative = inhibition (at 57.5 µM (top of the series)) was 1.96% (inactive). The max response is -16.9% under setting [1] and -13.6% under setting [2].

Turning to `CCCCCCNC(=O)n1cc(F)c(=O)[nH]c1=O`, the activity change, negative = inhibition (at 57.5 µM (top of the series)) is 8.3% (inactive). The max response by setting is: under setting [1], 11.2%; under setting [2], 19.7%.

For `O=c1oc2c(O)c(O)cc3c(=O)oc4c(O)c(O)cc1c4c23`, the activity change, negative = inhibition (at 57.5 µM (top of the series)) is 8.32% (inactive). Moreover, the max response is 18.5% under setting [1] and 32.6% under setting [2].

With `O=C(N[C@H](CO)[C@H](O)c1ccc([N+](=O)[O-])cc1)C(Cl)Cl`, for the setting “at 57.5 µM (top of the series)”, the activity change, negative = inhibition is 4.84% (inactive). Besides, the max response runs as follows: under setting [1], -11.7%; under setting [2], -6.22%.

As to `CC1=NN(c2ccccc2)C(=O)C1`, the activity change, negative = inhibition (at 57.5 µM (top of the series)) was 5.32% (inactive). Further, the max response reads like this: under setting [1], 16.1%; under setting [2], 20.6%.

On to `Cc1ncc([N+](=O)[O-])n1CCO`, for which the activity change, negative = inhibition (at 57.5 µM (top of the series)) was 8.03% (inactive). In addition, the max response under setting [1] was 17.2% and the max response under setting [2] was determined as 27.3%.

In the case of `NCCCC(O)(P(=O)(O)O)P(=O)(O)O`, the activity change, negative = inhibition (at 57.5 µM (top of the series)) is 6.27% (inactive). Further, the max response is -1.05% under setting [1] and 16.4% under setting [2].
